AMPAR-TARP mod = GluA2-stargazin AMPA receptor complex modulation; AID 1259245; O88602+P19491; HEK293 GluA2+stargazin, membrane potential dye (FDSS), glutamate EC50; hits were called plate by plate, in both directions; 40,000 compounds, 3.5% hits; calls only at 30 µM;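 active = any of four per-well response measures lying three or more SD from its plate-wide compound average, in either direction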
GIRK2 activator = Activates human GIRK2-containing potassium channels; P48051; HEK293 GIRK2/NPY4 cells, thallium flux fluorescence; activation (% efficacy), % for hits at 37.5 µM; 34,000 tested, under 10 active; AID 1259324;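 active = primary screen hit, no activity in plain HEK293 cells, and in GIRK2-only cells above 5% efficacy rising with concentration; inactive = the rest, including fluorescent compounds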;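 note: efficacy is normalized control-subtracted fluorescence 15 s after thallium addition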
Numbers without * were called inactive; i = inactive; nt = no result given; + = active, no number. This is one part of a sample in which hits are shown more often than they occur.

SMILES	AMPAR-TARP mod	GIRK2 activator
COc1cn(CC(=O)Nc2cccc3ccccc23)c(CSc2nncn2C)cc1=O	i	i
O=C(OCN1C(=O)c2ccccc2C1=O)C1CCCCC1	i	nt
COc1ccc(OCC(O)Cn2c(N3CCCC3)nc3c2c(=O)n(C)c(=O)n3C)cc1 (stereo not given)	i	nt
COC(=O)COc1ccc2c(c1)O/C(=C\c1cccs1)C2=O	+	nt
CC1CC(C)CN(S(=O)(=O)c2ccc(C(=O)Nc3ccc4ncsc4c3)cc2)C1 (stereo not given)	+	i
O=C(/C=C/c1ccc([N+](=O)[O-])cc1)N(CCN1CCOCC1)c1nc2ccccc2s1	i	nt
COc1ccccc1-c1nnc(NC(=O)c2ccccc2)o1	i	nt
COc1ccc(CC(=O)Nc2nc(-c3ccc(Cl)s3)cs2)cc1	i	nt
Cn1cc(C(=O)N2CCCCCC2)cc(NC(=O)C23CC4CC(CC(C4)C2)C3)c1=O	i	nt
O=C(Nc1ccc(F)cc1)C(=O)Nc1cccc([N+](=O)[O-])c1	i	nt
Cc1cc(-c2nnc(NC(=O)c3ccc(Cl)s3)o2)nn1C	i	i
CCCC(=O)Nc1ccc(C(=O)NCCNC(=O)c2ccccc2OC)cc1	i	i
Cc1ccc2nc(NC(=O)c3ccc(=O)n(Cc4cccc([N+](=O)[O-])c4)c3)sc2c1	i	i
Cc1cc(C)n(-c2cc(NCCNS(=O)(=O)c3ccc(F)cc3)ncn2)n1	i	i
CSc1ccccc1NC(=O)C(=O)NCC1CCN(Cc2ccccc2)CC1	i	i
CCS(=O)(=O)c1ccc(CC(=O)Nc2c3c(nn2C)CCC3)cc1	i	i
COc1ccc2sc(N(CCN3CCOCC3)C(=O)CSc3ccc(C)cc3)nc2c1	i	i
Cn1cc(C(=O)N2CCCCCC2)cc(NC(=O)c2ccccc2Cl)c1=O	+	nt
COC(=O)c1ccccc1N=Nc1c(N)[nH]n(-c2ccccc2)c1=O	+	nt
c1ccc(N2CCN(c3nc(NCc4ccco4)c4ccccc4n3)CC2)cc1	i	nt
O=C(Nc1ccc([N+](=O)[O-])cc1)C1CCCN(c2ccc(-c3ccccc3)nn2)C1 (stereo not given)	i	i
CC(C)Sc1ccc(CC(=O)N2CCC(c3nnc(C(C)C)o3)CC2)cc1	+	i
COCCNC(=O)Cn1nc2c(c1NC(=O)C(=O)c1c(C)[nH]c3ccccc13)CSC2	i	i
O=C(CS(=O)(=O)c1ccc(Cl)s1)Nc1ccc(Oc2ccccc2)cc1	i	i
CCOc1ccc(N2C(=O)/C(=C/c3ccc4c(c3)OCO4)SC2=S)cc1	i	nt
SMILES	AMPAR-TARP mod	GIRK2 activator
COc1ccc(-c2nnc(NC(=O)C3CC3)o2)c(OC)c1	+	nt
COc1cc(OC)cc(C(=O)Oc2c(S(=O)(=O)c3ccccc3)c(C)nn2C(C)(C)C)c1	i	nt
COc1cccc(N2CCN(C(=O)c3snc(-c4cccc(F)c4)c3N)CC2)c1	nt	i
CC(=O)N1CCc2c(sc(NC(=O)c3cc(C)n(C)n3)c2-c2nc3ccccc3s2)C1	+	i
COc1ccc(S(=O)(=O)N2CCCCC2CC(=O)NCCc2ccc(Cl)cc2)cc1 (stereo not given)	i	nt
COC(=O)c1scc(-c2ccccc2)c1S(=O)(=O)N1CCN(Cc2ccccc2)CC1	+	nt
Cn1c(=O)c2c(nc(CN3CCN(c4ccc(F)cc4)CC3)n2CC(=O)C(C)(C)C)n(C)c1=O	i	i
COc1ccc(S(=O)(=O)NCC(C)(O)CCSC)cc1Cl (stereo not given)	+	i
CC(C)(C)n1nc2c(c1-n1cccc1)CN(C(=O)c1cc3ccccc3oc1=O)C2	+	i
CCc1ccc(-c2ccc(=O)n(CC(=O)Nc3ccc(F)c([N+](=O)[O-])c3)n2)cc1	i	i
COc1cc(C)ccc1OCC(=O)N1CCN(c2ccc3nnc(C)n3n2)CC1	+	i
CSc1ccccc1CN1CCC(CNC(=O)/C=C/c2ccccc2)CC1	+	i
Cc1ccc(S(=O)(=O)NC2CC(C)(C)NC(C)(C)C2)cc1	i	nt
O=C(c1ccccc1)c1ccc(OCC(O)CNc2ccc(F)cc2)cc1 (stereo not given)	+	i
CC(Oc1ccccc1)C(=O)N1CCC(c2nnc(-c3ccc(F)cc3)o2)CC1 (stereo not given)	i	i
COC(=O)c1ccc(NC(=O)c2ccc(-n3cnnn3)cc2)cc1	i	i
O=C(Cc1ccc([N+](=O)[O-])cc1)N/N=C\c1ccc2nccnc2c1	nt	i
O=C(Nc1cccs1)N1CCN(c2ccc3nnc(C4CC4)n3n2)CC1	i	i
O=C(NCC1CCN(c2ncccn2)CC1)c1c(F)cccc1F	i	i
CCOC(=O)c1ccc2c(c1)sc(=NC(=O)c1ccn(CC)n1)n2CCSC	nt	i
Cc1ccc(Cl)c2sc(N(CCCn3ccnc3)C(=O)c3cccs3)nc12	+	i
Cc1ccc(S(=O)(=O)Nc2nc(CCC(=O)Nc3cccc(F)c3)cs2)cc1	i	i
CCc1ccc(NC(=O)C(=O)Nc2ccc([N+](=O)[O-])cc2)cc1	i	nt
O=c1ccc(-c2ccco2)nn1CCCNS(=O)(=O)c1ccc2c(c1)OCCO2	i	i
CC(C)(C)c1cc(NC(=O)C2COCC(=O)N2Cc2ccccc2)on1 (stereo not given)	+	i
SMILES	AMPAR-TARP mod	GIRK2 activator
O=C(Cn1nc(-c2ccco2)ccc1=O)Nc1ccc2c(c1)OCO2	i	i
CC(=O)OCCN1C(=O)c2cccc3c(N4CCCCC4)ccc(c23)C1=O	+	nt
COc1ccc(F)cc1CN1CCN(c2cc(C)nc3c4c(C)cc(C)nc4nn23)CC1	+	i
O=C(Nc1ccc2c(c1)CN(S(=O)(=O)c1ccccc1)CC2)c1ccc2nsnc2c1	+	i
Cc1ccc(N2CC(c3nc4ccccc4n3Cc3ccccc3C)CC2=O)cc1 (stereo not given)	i	nt
CCc1ccccc1NC(=O)Cn1nc(SC)c(-c2nc(-c3ccc(OC)cc3)no2)c1N	i	i
O=c1nc(SCc2ccc([N+](=O)[O-])cc2)c2c(n1CC1CCCO1)CCC2 (stereo not given)	i	i
CCCOc1cn(-c2ccc(F)cc2)nc1C(=O)NCCC(C)C	+	i
Cc1ccccc1-c1ccc(N2CCN(C(=O)Cc3cccs3)CC2)nn1	i	i
Cc1cc(NCCCn2ccnc2)n2nc(C(F)(F)F)c(-c3ccccc3)c2n1	i	i
Cc1ccc(OCC(O)Cn2c(SCC(=O)O)nc3c2c(=O)n(C)c(=O)n3C)cc1 (stereo not given)	i	i
COc1ccc(-c2nc(SC(CC(=O)NCCc3ccccc3)c3ccc(OC)cc3)n[nH]2)cc1 (stereo not given)	+	nt
Cc1cc(C)n(CC(O)COc2ccc3c4c(c(=O)oc3c2)CCC4)n1 (stereo not given)	i	i
O=C(Nc1ccc(S(=O)(=O)Nc2nccs2)cc1)c1nc(-c2cnccn2)no1	+	i
CCN(CC)S(=O)(=O)c1ccc(C)c(N(C)S(=O)(=O)c2ccc(C)cc2)c1C	i	nt
Cc1noc(CNC(=O)CSC2CCCC2)n1	nt	i
COc1ccc(CNC(=O)C(=O)NCC2CCN(Cc3ccco3)CC2)cc1	+	i
O=C(CCCn1nc(-c2ccccc2)ccc1=O)Nc1ccc2c(c1)OCCO2	nt	i
CCN(CC)c1ccc(C2C(C(=O)Nc3cccc(C(F)(F)F)c3)=C(C)NC3=C2C(=O)CCC3)cc1 (stereo not given)	i	nt
Cn1cccc(C(=O)NCC(O)(c2ccccc2)C2CC2)c1=O (stereo not given)	i	nt

High-throughput results deposited in PubChem BioAssay by several laboratories.
